In the supplement of paper PMC11732987, “Enantioselective OTUD7B fragment discovery through chemoproteomics screening and high-throughput optimisation” (Communications Chemistry, 2025):

Key:
Assay in all cases: log2 ratio of Biotin-Ahx-Ub-VS probe labelling (fragment/DMSO); higher = less target engagement (more negative = stronger competition), active = hit call of the paper (q ≤ 0.05, log2 ratio ≤ -1)
Conditions in all cases: compound concentration: 200 uM; treatment time: 3 h
ALG13 = target: T1, ALG13 (UniProt Q9NP73)
T1 sequence (whole entry): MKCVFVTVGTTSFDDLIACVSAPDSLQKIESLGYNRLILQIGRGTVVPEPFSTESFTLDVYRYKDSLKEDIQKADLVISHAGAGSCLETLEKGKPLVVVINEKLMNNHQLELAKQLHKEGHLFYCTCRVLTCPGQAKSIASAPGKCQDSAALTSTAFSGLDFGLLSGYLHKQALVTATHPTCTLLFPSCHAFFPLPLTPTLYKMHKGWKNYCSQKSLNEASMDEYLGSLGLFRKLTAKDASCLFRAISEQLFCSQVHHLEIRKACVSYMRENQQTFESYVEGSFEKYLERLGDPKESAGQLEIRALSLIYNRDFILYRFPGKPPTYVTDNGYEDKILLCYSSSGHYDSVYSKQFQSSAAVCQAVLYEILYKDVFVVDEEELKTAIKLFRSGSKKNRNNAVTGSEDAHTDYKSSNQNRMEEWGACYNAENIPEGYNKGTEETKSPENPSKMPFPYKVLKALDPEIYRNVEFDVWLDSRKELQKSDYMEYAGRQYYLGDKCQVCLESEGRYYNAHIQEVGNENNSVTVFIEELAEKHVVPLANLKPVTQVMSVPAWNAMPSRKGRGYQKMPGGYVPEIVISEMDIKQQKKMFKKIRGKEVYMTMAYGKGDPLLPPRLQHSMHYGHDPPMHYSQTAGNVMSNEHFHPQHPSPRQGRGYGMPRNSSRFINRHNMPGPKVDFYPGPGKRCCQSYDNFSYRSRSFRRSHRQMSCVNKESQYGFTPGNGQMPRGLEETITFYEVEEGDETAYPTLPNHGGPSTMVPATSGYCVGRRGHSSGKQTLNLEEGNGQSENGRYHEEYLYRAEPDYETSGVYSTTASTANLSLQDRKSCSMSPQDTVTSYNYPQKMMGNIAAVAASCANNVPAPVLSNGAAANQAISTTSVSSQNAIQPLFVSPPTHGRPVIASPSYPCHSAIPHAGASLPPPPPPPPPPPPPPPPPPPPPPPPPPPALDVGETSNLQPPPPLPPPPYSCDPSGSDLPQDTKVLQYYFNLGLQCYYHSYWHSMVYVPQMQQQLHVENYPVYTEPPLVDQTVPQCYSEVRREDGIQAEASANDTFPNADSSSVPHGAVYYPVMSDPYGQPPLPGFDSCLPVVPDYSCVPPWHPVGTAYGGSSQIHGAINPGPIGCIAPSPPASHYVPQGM
Procedure, shortened: (§1)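 Fragment (200 µM) or vehicle was incubated for 3 h with triplicate HEK293T lysate samples of 495 µg, which were then treated with Biotin-Ahx-Ub-VS at 0.5 µM final for 1 h. Labelled DUBs were enriched on NeutrAvidin, digested with LysC and trypsin, and analysed by diaPASEF LC-MS/MS. Values are average log2 fragment/vehicle ratios from an unpaired t-test on global-median-normalised Spectronaut label-free quantities, using proteins with ≥2 unique peptides.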

ATXN3 = ATXN3 (UniProt P54252)
Procedure, shortened: as §1

BAP1 = target: T2, BAP1 (UniProt Q92560)
T2 sequence (whole entry): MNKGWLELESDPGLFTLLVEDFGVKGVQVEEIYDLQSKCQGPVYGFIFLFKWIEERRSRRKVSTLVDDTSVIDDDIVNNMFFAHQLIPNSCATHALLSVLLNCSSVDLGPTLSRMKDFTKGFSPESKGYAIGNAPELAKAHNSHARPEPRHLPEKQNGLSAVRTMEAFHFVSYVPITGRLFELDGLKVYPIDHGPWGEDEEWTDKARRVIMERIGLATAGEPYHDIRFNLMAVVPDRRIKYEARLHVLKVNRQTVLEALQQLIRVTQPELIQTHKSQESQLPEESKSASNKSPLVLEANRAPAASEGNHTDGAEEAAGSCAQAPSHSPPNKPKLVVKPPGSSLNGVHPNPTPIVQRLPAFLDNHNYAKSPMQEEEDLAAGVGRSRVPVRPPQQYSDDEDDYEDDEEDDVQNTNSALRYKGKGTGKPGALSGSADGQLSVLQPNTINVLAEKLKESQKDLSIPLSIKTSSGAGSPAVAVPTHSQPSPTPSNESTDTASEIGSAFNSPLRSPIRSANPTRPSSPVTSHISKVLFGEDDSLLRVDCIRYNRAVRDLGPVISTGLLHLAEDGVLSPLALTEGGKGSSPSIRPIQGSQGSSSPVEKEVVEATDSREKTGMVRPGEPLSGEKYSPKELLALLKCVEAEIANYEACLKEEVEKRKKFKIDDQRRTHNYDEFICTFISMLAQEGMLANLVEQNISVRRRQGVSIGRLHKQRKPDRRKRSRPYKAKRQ
Procedure, shortened: as §1

EIF3F = EIF3F (UniProt O00303)
Procedure, shortened: as §1

EIF3H = EIF3H (UniProt O15372)
Procedure, shortened: as §1

FAM105A = target: T3, FAM105A (UniProt Q9NUU6)
T3 sequence (whole entry): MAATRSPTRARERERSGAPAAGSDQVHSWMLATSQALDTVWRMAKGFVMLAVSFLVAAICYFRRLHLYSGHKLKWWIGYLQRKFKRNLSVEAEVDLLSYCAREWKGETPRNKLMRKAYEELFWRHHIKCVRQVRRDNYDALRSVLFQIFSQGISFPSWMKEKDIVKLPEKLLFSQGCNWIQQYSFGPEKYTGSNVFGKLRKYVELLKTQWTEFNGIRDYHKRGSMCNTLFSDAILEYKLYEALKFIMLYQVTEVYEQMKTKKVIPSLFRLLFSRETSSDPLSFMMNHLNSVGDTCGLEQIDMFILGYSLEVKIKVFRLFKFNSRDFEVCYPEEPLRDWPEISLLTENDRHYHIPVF
Procedure, shortened: as §1

OTUB1 = OTUB1 (UniProt Q96FW1)
Procedure, shortened: as §1

OTUD4 = target: T4, OTUD4 (UniProt Q01804)
T4 sequence (whole entry): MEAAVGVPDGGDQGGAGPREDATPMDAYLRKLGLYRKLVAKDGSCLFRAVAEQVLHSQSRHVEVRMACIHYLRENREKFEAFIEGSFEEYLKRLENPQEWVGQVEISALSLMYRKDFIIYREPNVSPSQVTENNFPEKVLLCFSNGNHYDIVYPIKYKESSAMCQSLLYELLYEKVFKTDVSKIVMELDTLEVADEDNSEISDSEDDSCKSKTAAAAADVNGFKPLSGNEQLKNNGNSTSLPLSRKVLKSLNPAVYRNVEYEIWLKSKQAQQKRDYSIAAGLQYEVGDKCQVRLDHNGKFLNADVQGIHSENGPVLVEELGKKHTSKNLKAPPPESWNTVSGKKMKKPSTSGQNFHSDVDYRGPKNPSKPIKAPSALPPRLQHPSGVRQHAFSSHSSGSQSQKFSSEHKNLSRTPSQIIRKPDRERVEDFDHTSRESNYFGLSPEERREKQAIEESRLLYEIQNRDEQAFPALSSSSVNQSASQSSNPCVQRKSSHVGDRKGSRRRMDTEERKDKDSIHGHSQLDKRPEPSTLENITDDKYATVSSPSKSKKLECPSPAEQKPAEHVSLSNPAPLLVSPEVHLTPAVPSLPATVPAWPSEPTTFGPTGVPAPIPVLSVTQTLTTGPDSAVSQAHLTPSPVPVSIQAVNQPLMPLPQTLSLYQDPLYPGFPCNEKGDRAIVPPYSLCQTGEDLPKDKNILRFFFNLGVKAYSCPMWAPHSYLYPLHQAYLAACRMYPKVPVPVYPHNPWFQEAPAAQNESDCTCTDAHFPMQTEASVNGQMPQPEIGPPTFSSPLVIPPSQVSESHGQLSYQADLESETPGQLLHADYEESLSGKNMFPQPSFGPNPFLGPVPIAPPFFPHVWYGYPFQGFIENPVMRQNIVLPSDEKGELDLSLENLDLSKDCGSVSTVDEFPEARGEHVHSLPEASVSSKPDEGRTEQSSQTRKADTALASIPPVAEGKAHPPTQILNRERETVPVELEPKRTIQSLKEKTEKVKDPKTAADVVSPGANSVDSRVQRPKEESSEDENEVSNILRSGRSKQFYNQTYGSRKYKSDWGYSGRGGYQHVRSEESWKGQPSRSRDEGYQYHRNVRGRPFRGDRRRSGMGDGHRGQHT
Procedure, shortened: as §1

OTUD5 = target: T5, OTUD5 (UniProt Q96G74)
T5 sequence (whole entry): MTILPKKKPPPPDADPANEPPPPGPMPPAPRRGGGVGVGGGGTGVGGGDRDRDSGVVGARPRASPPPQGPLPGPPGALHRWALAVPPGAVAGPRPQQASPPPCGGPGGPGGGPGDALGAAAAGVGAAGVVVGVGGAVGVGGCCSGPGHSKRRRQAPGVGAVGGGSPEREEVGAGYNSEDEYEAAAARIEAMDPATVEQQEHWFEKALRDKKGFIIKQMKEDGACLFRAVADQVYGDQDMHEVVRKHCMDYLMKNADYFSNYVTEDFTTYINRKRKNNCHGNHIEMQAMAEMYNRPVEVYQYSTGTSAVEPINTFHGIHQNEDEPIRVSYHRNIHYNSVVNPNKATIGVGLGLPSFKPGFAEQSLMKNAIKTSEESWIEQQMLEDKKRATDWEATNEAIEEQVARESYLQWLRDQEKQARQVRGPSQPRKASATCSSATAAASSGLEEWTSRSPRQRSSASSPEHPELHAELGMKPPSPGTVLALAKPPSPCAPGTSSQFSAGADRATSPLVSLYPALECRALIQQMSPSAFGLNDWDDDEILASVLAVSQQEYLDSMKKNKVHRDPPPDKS
Procedure, shortened: as §1

Measured: log2 ratio of Biotin-Ahx-Ub-VS probe labelling

Sequence of EIF3H (O15372 whole entry): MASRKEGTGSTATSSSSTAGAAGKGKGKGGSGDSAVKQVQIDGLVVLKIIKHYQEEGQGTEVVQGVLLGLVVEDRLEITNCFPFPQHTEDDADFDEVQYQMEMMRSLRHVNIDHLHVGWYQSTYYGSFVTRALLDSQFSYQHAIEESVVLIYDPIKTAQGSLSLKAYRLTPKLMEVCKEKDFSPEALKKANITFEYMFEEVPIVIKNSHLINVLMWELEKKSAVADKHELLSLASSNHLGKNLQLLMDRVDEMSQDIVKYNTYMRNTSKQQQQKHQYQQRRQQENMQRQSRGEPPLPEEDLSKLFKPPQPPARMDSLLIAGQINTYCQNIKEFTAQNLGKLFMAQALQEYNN
Sequence of EIF3F (O00303 whole entry): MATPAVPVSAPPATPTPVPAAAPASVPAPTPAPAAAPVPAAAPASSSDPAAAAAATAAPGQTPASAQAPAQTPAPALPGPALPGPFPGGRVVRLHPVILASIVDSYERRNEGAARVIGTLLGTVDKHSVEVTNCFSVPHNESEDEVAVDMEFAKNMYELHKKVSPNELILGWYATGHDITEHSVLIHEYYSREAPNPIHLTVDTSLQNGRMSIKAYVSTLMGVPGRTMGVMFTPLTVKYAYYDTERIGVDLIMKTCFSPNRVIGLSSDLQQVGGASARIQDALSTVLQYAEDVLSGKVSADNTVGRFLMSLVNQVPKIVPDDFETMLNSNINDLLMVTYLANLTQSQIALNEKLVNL
Sequence of OTUB1 (Q96FW1 whole entry): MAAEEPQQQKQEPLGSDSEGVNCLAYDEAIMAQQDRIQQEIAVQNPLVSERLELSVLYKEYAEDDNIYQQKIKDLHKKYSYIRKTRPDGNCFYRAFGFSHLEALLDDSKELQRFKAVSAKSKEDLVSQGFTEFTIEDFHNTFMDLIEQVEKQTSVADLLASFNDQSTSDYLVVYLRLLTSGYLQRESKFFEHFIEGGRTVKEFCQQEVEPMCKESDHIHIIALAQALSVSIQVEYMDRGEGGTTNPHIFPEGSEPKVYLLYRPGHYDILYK
Sequence of ATXN3 (P54252 whole entry): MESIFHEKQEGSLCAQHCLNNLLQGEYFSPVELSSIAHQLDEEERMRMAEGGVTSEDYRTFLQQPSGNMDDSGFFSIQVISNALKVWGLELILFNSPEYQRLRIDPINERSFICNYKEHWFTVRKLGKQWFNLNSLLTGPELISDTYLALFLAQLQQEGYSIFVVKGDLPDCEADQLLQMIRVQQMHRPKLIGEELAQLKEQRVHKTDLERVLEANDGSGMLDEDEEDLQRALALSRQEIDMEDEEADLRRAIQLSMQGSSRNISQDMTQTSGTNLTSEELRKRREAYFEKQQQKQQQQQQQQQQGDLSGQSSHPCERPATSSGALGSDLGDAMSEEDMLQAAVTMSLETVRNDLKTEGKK

Cc1ccc(CNC(=O)CCl)nc1C.Cl
inactive: ALG13 -0.419 | ATXN3 -0.055 | EIF3F -0.526 | EIF3H 0.278 | FAM105A -0.225 | OTUB1 -0.192 | OTUD4 -0.29 | OTUD5 -0.221
active: BAP1 -1.57
